Data on 32 molecules can be found in PubChem BioAssay (Tox21).

Inconclusive results are not listed. Entries that show only a call come without a potency. Active and inactive are the calls of the source. Unless noted, calls come from the whole dose curve; as a rule, active = well fitted curve in the direction sought with a large enough effect in the repeat runs; inconclusive = weak or mixed curves; inactive = no such curve, though single readings can be large; an effect the other way counts as inactive or inconclusive.

Tested on in the first assay: not listed separately
Description: qHTS assay to identify small molecule antagonists of the retinoic acid receptor (RAR) signaling pathway (AID 1159552; note: nearly all actives have a fitted effect of over 50% in size). The note with it: C3RL4 RARE luciferase reporter, retinol-stimulated, 6 h; series mostly up to 92.4 µM. The method, boiled down: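 Cells of the C3RL4 line were seeded, incubated overnight, then dosed with compounds in DMSO followed immediately by retinol (1 uM final). Six hours later luciferase detection reagent went in; signal was measured after 30 min at RT.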
Regarding `CCn1c2ccccc2c2cc([N+](=O)[O-])ccc21`, the Potency result was “inactive”.
With `CC(C(=O)O)c1ccc2c(c1)[nH]c1ccc(Cl)cc12` (stereo not drawn), the Potency result was “inactive”.
Turning to `NC[C@H]1O[C@H](O[C@H]2[C@H](O[C@@H]3O[C@H](CO)[C@@H](O)[C@H]3O)C(O)[C@H](N)C[C@@H]2N)[C@H](N)[C@@H](O)[C@@H]1O` (stereo partly drawn), the activity, negative = inhibition is -17.9% [at 8.39 µM] (inactive).
Consider `O=C(Oc1ccccc1)Oc1ccccc1`, for which the Potency entry was “inactive”.
With `CCCNCCC`, the Potency entry is “inactive”.
Still for that read-out and setting: to `CN1CCN2c3ccccc3Cc3ccccc3C2C1` (stereo not drawn) belongs “inactive”.
On to `O=C1CCc2ccc(OCCCCN3CCN(c4cccc(Cl)c4Cl)CC3)cc2N1`, for which the Potency entry is “inactive”.
Same read-out and setting: then `O=C1OC2(c3ccc(O)cc3Oc3cc(O)ccc32)c2ccc(N=C=S)cc21`, with “inactive”; and `ClCCl`, with “inactive”.
For the molecule `Cc1cc(C)c(/C=C2\C(=O)Nc3ccccc32)[nH]1`, the Potency result is “inactive”.
The same measure, in the same setting: to `CCC(CC)C(C)CCOC(C)=O` (stereo not drawn) belongs “inactive”.

Tested on in the next assay: not listed separately
Description: qHTS assay to identify small molecule agonists of the retinoic acid receptor (RAR) signaling pathway (AID 1159553). Note: potency is the fitted concentration of half-maximal effect. The note with it: C3RL4 RARE luciferase reporter, agonist, 6 h; activation: at 73.3 µM (top of the series) unless noted. The method, boiled down:
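C3RL4 RARE-luciferase cells were seeded at 1,000/well and grown overnight at 37 C, then exposed to compounds for 6 hr at 37 C, 5% CO2. Luciferase reagent was added and luminescence was read after 30 min at room temperature.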
(In general: Quantitative high-throughput screening tests each substance at several concentrations.)
For the molecule `CCOC(=O)NNc1ccc(N(CC)CC(C)O)nn1` (stereo not drawn), the Potency result was “inactive”.
For the molecule `CCC(=O)C(=O)CC`, the Potency result is “inactive”.
Consider `COc1ccc(-c2coc3cc(O)ccc3c2=O)cc1`, for which the Potency was 0.486 µM (active).
Still for that read-out and setting: to `C#CC1(O)CC[C@H]2[C@@H]3CCC4=CCCC[C@@H]4[C@H]3CC[C@@]21C` (stereo partly drawn) belongs “inactive”.
For `OC12N=C(c3ccccc3)SC1Cc1cc(Cl)ccc12` (stereo not drawn), the Potency is 1.22 µM (active).
As to `Cc1cc(-c2ccc(N=Nc3cc(S(=O)(=O)O)c4ccccc4c3N)c(C)c2)ccc1N=Nc1cc(S(=O)(=O)O)c2ccccc2c1N`, the Potency result is “inactive”.
Consider `Nc1nc2c(ncn2COCCO)c(=O)[nH]1`, for which the Potency entry was “inactive”.
Still for that read-out and setting: then `CCCCCC(C)OC(=O)COc1ccc(Cl)c2cccnc12` (stereo not drawn), with “inactive”; and `CCO[Si](OCC)(OCC)OCC`, with “inactive”.
Regarding `CN(C)Cc1ccccc1O`, the Potency entry is “inactive”.
On the same count and under the same terms, to `CC(C)=CCC1=C(O)c2ccccc2C(=O)C1=O` belongs “inactive”; to `C=Cc1cccc(C)c1`, “inactive”.
On the same count and under the same terms, then `CCc1ccc(Br)cc1`, with “inactive”; and `OC/C=C/CO`, with “inactive”; and `C#C[C@]1(O)CC[C@H]2[C@@H]3[C@H](C)CC4=C(CCC(=O)C4)[C@H]3CC[C@@]21C`, with “inactive”.
As to `O=S(=O)(O)c1ccccc1/C=C/c1ccc(-c2ccc(/C=C/c3ccccc3S(=O)(=O)O)cc2)cc1`, the Potency entry is “inactive”.
In the case of `CCc1cccc(CC)c1NC(=O)CN(CC(=O)O)CC(=O)O`, the Potency entry is “inactive”.
As for `CC(C)CCCCCOC(=O)CCS`, the Potency entry is “inactive”.
Same read-out and setting: to `c1cnccn1` belongs “inactive”; to `CC(CCc1ccccc1)NCC(O)c1ccc(O)c(C(N)=O)c1` (stereo not drawn), “inactive”.
Take `Cc1ccc(C(=O)O)cc1`: the Potency entry is “inactive”.
Turning to `CCn1c2ccccc2c2cc([N+](=O)[O-])ccc21`, the Potency entry was “inactive”.
As for `CC(C(=O)O)c1ccc2c(c1)[nH]c1ccc(Cl)cc12` (stereo not drawn), the Potency result was “inactive”.
Regarding `NC[C@H]1O[C@H](O[C@H]2[C@H](O[C@@H]3O[C@H](CO)[C@@H](O)[C@H]3O)C(O)[C@H](N)C[C@@H]2N)[C@H](N)[C@@H](O)[C@@H]1O` (stereo partly drawn), the activation was -3.22% [at 8.36 µM] (inactive).
As for `O=C(Oc1ccccc1)Oc1ccccc1`, the Potency result was “inactive”.
On the same count and under the same terms, to `CCCNCCC` belongs “inactive”; to `CN1CCN2c3ccccc3Cc3ccccc3C2C1` (stereo not drawn), “inactive”; to `O=C1CCc2ccc(OCCCCN3CCN(c4cccc(Cl)c4Cl)CC3)cc2N1`, “inactive”.
`O=C1OC2(c3ccc(O)cc3Oc3cc(O)ccc32)c2ccc(N=C=S)cc21`: the Potency result was “inactive”.
Still for that read-out and setting: to `ClCCl` belongs “inactive”; to `Cc1cc(C)c(/C=C2\C(=O)Nc3ccccc32)[nH]1`, “inactive”.
As for `CCC(CC)C(C)CCOC(C)=O` (stereo not drawn), the Potency entry was “inactive”.

Tested on in another assay: not listed separately
Description: qHTS assay to identify small molecule antagonists of the estrogen related receptor (ERR) signaling pathway (AID 1224819;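 note: luminescence from an ERR-driven luciferase reporter measured with One-Glo reagent; nearly all actives have a fitted effect of over 50% in size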). The note with it: ERR reporter cell line, luciferase inhibition; series mostly up to 46.1 µM. The method, boiled down:
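ERR reporter cell line (NTP) plated at 2,000 cells/well, settled 6 h at 37C/5% CO2, then exposed to LOPAC compounds for 18 h at 37C. One-Glo luciferase luminescence read after 30 min at room temperature.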
Turning to `Nc1nc2c(ncn2COCCO)c(=O)[nH]1`, the Potency entry is “inactive”.
Take `CN1CCN2c3ccccc3Cc3ccccc3C2C1` (stereo not drawn): the Potency result is “inactive”.
On the same count and under the same terms, then `Cc1cc(C)c(/C=C2\C(=O)Nc3ccccc32)[nH]1`, with “inactive”.

Tested on in another assay: not listed separately
In words: qHTS assay to identify small molecule agonists of the estrogen related receptor (ERR) signaling pathway (AID 1224820). The note with it: ERR reporter cell line, luciferase agonist mode; series mostly up to 46.1 µM. The method, boiled down:
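ERR reporter cells (NTP line) plated 2,000/well, incubated 6 h at 37 C/5% CO2, then pinned with compounds in DMSO and held 18 h at 37 C. One-Glo added; luminescence read after 30 min at room temperature.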
On to `Nc1nc2c(ncn2COCCO)c(=O)[nH]1`, for which the outcome was inactive.
On the same count and under the same terms, to `CN1CCN2c3ccccc3Cc3ccccc3C2C1` (stereo not drawn) belongs “inactive”; to `Cc1cc(C)c(/C=C2\C(=O)Nc3ccccc32)[nH]1`, “inactive”.

Another assay has as its system estrogen-related receptor alpha (ERRalpha) with PGC-1alpha coactivator, human. In words: qHTS assay to identify small molecule antagonists of the estrogen related receptor signaling pathway with the pleiotropic PPARgamma coactivator (PGC) (AID 1224821; calls by dose curve;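 note: lower luminescence signal means antagonism of PGC/ERR signalling; nearly all actives have a fitted effect of over 50% in size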). The note with it: ERR/PGC reporter cell line, luciferase, antagonist mode; series mostly up to 46.1 µM. The method, boiled down: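 Cells engineered for PGC/ERR signalling (line from NTP) were plated 6 h at 37 C/5% CO2, then exposed to DMSO-dissolved compound for 18 h at 37 C. Luciferase activity was read by One-Glo luminescence after 30 min at room temperature.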
For the molecule `Nc1nc2c(ncn2COCCO)c(=O)[nH]1`, the Potency result was “inactive”.
Consider `CN1CCN2c3ccccc3Cc3ccccc3C2C1` (stereo not drawn), for which the Potency entry is “inactive”.
For `Cc1cc(C)c(/C=C2\C(=O)Nc3ccccc32)[nH]1`, the Potency result was “inactive”.

Tested on in the next assay: not listed separately
Description: qHTS assay to identify small molecule antagonists of the estrogen related receptor signaling pathway with the pleiotropic PPARgamma coactivator (PGC) cell viability counter screen (AID 1224822). The note with it: ERR/PGC reporter cell line viability counter screen; series mostly up to 46.1 µM. The procedure, abridged: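 PGC/ERR cells rested 6 h, then compound-treated 17.5 h at 37 C. CellTiter-Fluor added for 30 min at 37 C, viability measured by fluorescence intensity.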
Consider `Nc1nc2c(ncn2COCCO)c(=O)[nH]1`, for which the Potency result is “inactive”.
Consider `CC(CCc1ccccc1)NCC(O)c1ccc(O)c(C(N)=O)c1` (stereo not drawn), for which the Potency result is “inactive”.
On the same count and under the same terms, to `CN1CCN2c3ccccc3Cc3ccccc3C2C1` (stereo not drawn) belongs “inactive”.
For the molecule `Cc1cc(C)c(/C=C2\C(=O)Nc3ccccc32)[nH]1`, the Potency entry was “inactive”.

Tested on in another assay: not listed separately
Description: qHTS assay to identify small molecule agonists of the estrogen related receptor signaling pathway with the pleiotropic PPARgamma coactivator (PGC) (AID 1224823). The note with it: ERR/PGC reporter cell line, luciferase agonist mode; series mostly up to 46.1 µM. The method, boiled down:
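PGC/ERR reporter cells were seeded, rested 6 h at 37 C/5% CO2, then exposed to compounds in DMSO by pin transfer for 18 h at 37 C. Luciferase activity was read as luminescence after One-Glo reagent and 30 min at room temperature.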
As for `Nc1nc2c(ncn2COCCO)c(=O)[nH]1`, the molecule was called inactive.
In the case of `CN1CCN2c3ccccc3Cc3ccccc3C2C1` (stereo not drawn), the molecule was classed as inactive.
Same read-out and setting: then `Cc1cc(C)c(/C=C2\C(=O)Nc3ccccc32)[nH]1`, with “inactive”.

Tested on in another assay: not listed separately
Description: qHTS assay to identify small molecule antagonists of the estrogen related receptor (ERR) signaling pathway from Tox21 library - cell viability counter screen (AID 1224834). Note: nearly all actives have a fitted effect of over 30% in size. Note: potency is the fitted concentration of half-maximal effect. The note with it: ERR reporter cells viability, CellTiter-Fluor, 17.5 h; series mostly up to 92.4 µM. The method, boiled down: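 ERR reporter cells, 2,000 per well, rested 6 h, then exposed to compound in DMSO for 17.5 hours at 37 C. Viability read as fluorescence after 30 min with CellTiter-Fluor.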
In the case of `CCOC(=O)NNc1ccc(N(CC)CC(C)O)nn1` (stereo not drawn), the Potency result is “inactive”.
On the same count and under the same terms, then `CCC(=O)C(=O)CC`, with “inactive”; and `COc1ccc(-c2coc3cc(O)ccc3c2=O)cc1`, with “inactive”.
Same read-out and setting: then `C#CC1(O)CC[C@H]2[C@@H]3CCC4=CCCC[C@@H]4[C@H]3CC[C@@]21C` (stereo partly drawn), with 54.5 µM (active); and `Cc1cc(-c2ccc(N=Nc3cc(S(=O)(=O)O)c4ccccc4c3N)c(C)c2)ccc1N=Nc1cc(S(=O)(=O)O)c2ccccc2c1N`, with “inactive”; and `Nc1nc2c(ncn2COCCO)c(=O)[nH]1`, with “inactive”.
Turning to `CCO[Si](OCC)(OCC)OCC`, the Potency entry was “inactive”.
Take `CN(C)Cc1ccccc1O`: the Potency result is “inactive”.
In the case of `C=Cc1cccc(C)c1`, the Potency entry was “inactive”.
As for `CCc1ccc(Br)cc1`, the Potency entry was “inactive”.
Turning to `OC/C=C/CO`, the Potency entry was “inactive”.
Same read-out and setting: then `C#C[C@]1(O)CC[C@H]2[C@@H]3[C@H](C)CC4=C(CCC(=O)C4)[C@H]3CC[C@@]21C`, with “inactive”; and `O=S(=O)(O)c1ccccc1/C=C/c1ccc(-c2ccc(/C=C/c3ccccc3S(=O)(=O)O)cc2)cc1`, with “inactive”.
For `CCc1cccc(CC)c1NC(=O)CN(CC(=O)O)CC(=O)O`, the Potency result was “inactive”.
As for `CC(C)CCCCCOC(=O)CCS`, the Potency result was “inactive”.
The same measure, in the same setting: to `c1cnccn1` belongs “inactive”.
Still for that read-out and setting: to `CC(CCc1ccccc1)NCC(O)c1ccc(O)c(C(N)=O)c1` (stereo not drawn) belongs 27.3 µM (active); to `Cc1ccc(C(=O)O)cc1`, “inactive”.
Take `CCn1c2ccccc2c2cc([N+](=O)[O-])ccc21`: the Potency result is “inactive”.
Still for that read-out and setting: to `CC(C(=O)O)c1ccc2c(c1)[nH]c1ccc(Cl)cc12` (stereo not drawn) belongs “inactive”.
In the case of `NC[C@H]1O[C@H](O[C@H]2[C@H](O[C@@H]3O[C@H](CO)[C@@H](O)[C@H]3O)C(O)[C@H](N)C[C@@H]2N)[C@H](N)[C@@H](O)[C@@H]1O` (stereo partly drawn), the viability change, negative = cytotoxic is 2.75% [at 8.39 µM] (inactive).
`O=C(Oc1ccccc1)Oc1ccccc1`: the Potency result is “inactive”.
Same read-out and setting: to `CCCNCCC` belongs “inactive”; to `CN1CCN2c3ccccc3Cc3ccccc3C2C1` (stereo not drawn), “inactive”; to `O=C1CCc2ccc(OCCCCN3CCN(c4cccc(Cl)c4Cl)CC3)cc2N1`, 26.6 µM (active).
Turning to `O=C1OC2(c3ccc(O)cc3Oc3cc(O)ccc32)c2ccc(N=C=S)cc21`, the Potency result was “inactive”.
The same measure, in the same setting: to `ClCCl` belongs “inactive”; to `Cc1cc(C)c(/C=C2\C(=O)Nc3ccccc32)[nH]1`, “inactive”; to `CCC(CC)C(C)CCOC(C)=O` (stereo not drawn), “inactive”.
